The target of test [1] is Bromodomain-containing protein 4 (Homo sapiens) (UniProt O60885). Particulars: Compound concentration 20.0 uM, Protein concentration 2.0 uM, Result type QC Liability.
In test [2] the target is T1, Transcription intermediary factor 1-alpha (Homo sapiens) (UniProt O15164).
T1 sequence (whole entry): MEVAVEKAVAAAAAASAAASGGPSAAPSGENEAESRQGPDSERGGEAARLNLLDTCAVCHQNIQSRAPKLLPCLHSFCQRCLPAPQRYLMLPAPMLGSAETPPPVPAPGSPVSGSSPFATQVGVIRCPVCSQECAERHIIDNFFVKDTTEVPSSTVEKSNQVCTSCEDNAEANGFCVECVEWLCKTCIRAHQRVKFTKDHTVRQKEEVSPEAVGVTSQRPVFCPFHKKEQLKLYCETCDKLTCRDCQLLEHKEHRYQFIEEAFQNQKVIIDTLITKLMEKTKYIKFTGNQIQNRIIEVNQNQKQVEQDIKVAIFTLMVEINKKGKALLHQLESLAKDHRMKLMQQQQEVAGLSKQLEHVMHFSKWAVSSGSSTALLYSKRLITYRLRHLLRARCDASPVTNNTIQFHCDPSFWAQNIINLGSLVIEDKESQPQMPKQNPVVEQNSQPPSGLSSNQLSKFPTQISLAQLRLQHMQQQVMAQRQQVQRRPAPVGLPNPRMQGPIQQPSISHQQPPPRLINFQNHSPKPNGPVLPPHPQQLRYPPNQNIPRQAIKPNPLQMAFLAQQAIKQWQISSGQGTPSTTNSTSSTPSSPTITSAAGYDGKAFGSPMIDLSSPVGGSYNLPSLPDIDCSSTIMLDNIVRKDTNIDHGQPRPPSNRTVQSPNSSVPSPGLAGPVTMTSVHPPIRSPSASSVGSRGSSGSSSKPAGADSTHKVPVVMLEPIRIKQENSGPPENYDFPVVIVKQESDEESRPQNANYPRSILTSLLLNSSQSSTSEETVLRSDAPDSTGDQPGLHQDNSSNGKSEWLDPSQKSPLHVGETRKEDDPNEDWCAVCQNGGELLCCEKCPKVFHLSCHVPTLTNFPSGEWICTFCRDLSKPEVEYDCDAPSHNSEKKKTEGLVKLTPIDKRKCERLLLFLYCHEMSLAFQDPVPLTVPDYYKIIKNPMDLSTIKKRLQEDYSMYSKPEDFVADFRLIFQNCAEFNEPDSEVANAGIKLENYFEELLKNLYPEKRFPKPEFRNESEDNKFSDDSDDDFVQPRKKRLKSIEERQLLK
Particulars: Compound concentration 20.0 uM, Protein concentration 2.0 uM, Result type QC Liability.

The source of these data is ChEMBL document CHEMBL5308504, “Tm Shift (DSF) assay results for EUbOPEN Chemogenomics Library” (2023).

As usually defined, the ΔTm is the shift of the melting midpoint relative to a reference.

On to `CN1C(=O)Cc2ccc(-c3ccc(C[C@@H](C#N)NC(=O)[C@H]4N[C@@H]5CC[C@H]4C5)c(F)c3)cc21`, for which the values for the ΔTm in test [1] and in test [2] were 0.1 °C and 0.42 °C, respectively.
For `Nc1ncc2c(n1)-c1c([nH]c3ccc(C4=CCOCC4)cc13)CCC2`, in that order: -0.2 °C and 0.27 °C.
The matching figures for `CCc1ccccc1C(=O)Nc1n[nH]c2c(C)c(F)c(C3C(C#N)=C(C)N(C)C(C)=C3C#N)cc12`: -3.05 °C and -0.71 °C.
The matching figures for `COc1ccc(F)c(F)c1C(=O)c1cnc(NC2CCN(S(C)(=O)=O)CC2)nc1N`: 0.74 °C and -1.4 °C.
As to `Nc1ncc2c(n1)-c1c([nH]c3ccc(C4CC4)cc13)CCCC2`, the ΔTm was -1.04 °C in test [1] and -1.92 °C in test [2].
For `Cn1ccc(Cn2cnc(-c3ccc(F)cc3)c2-c2ccnc3[nH]ccc23)n1`, in that order: -1.68 °C and -3.2 °C.
With `COc1cc(F)ccc1-c1ncnc(Nc2cccc(C[S@](C)(=N)=O)c2)n1`, the ΔTm is 0.48 °C in test [1] and -1.99 °C in test [2].
For `CNC(=O)c1c(F)cccc1Nc1nc(Nc2cc3c(cc2OC)CCN3C(=O)CN(C)C)nc2[nH]ccc12`, in that order: -1.02 °C and -1.89 °C.
The matching figures for `COc1cc(C(=O)NCCOCCOCCOCC(=O)N[C@H](C(=O)N2C[C@H](O)C[C@H]2C(=O)NCc2ccc(-c3scnc3C)cc2)C(C)(C)C)ccc1Nc1ncc(C(F)(F)F)c(Oc2cccc3c2C(=O)CC3)n1`: -0.02 °C and 2.06 °C.
The matching figures for `O=C(Cc1ccccc1)Nc1nnc(N2CC[C@@H]3[C@H]2CN3c2cccnn2)s1`: -3.72 °C and -3.22 °C.
As to `O=C(O)CCCN1CCC[C@H]1COc1ccc(Oc2ccc(Cl)cc2)cc1`, the values for the ΔTm in test [1] and in test [2] were -2.86 °C and -0.92 °C, respectively.
In the case of `CCOC(=O)/N=C(\N)c1ccc(OCc2cccc(COc3ccc(C(C)(C)c4ccc(OC(=O)OCC)cc4)cc3)c2)cc1`, the ΔTm is -10.4 °C in test [1] and -0.45 °C in test [2].
